In PubChem BioAssay AID933 (National Center for Advancing Translational Sciences (NCATS), 2009) one finds Potency and activation data, which are given here for 35 molecules.

Records with an inconclusive call do not appear. A call without a number means that no potency is given here. Calls of active or inactive are those of the source. Calls come from the whole dose curve; as a rule, active = well fitted activation curve with a large enough effect in the signal ratio, with a control signal flat; inconclusive = small, poorly fitted or top-dose-only effect, or a change in a side signal; inactive = flat fitted curve, though single readings scatter; the % refers to the signal ratio.
Potency is the fitted concentration of half-maximal effect.

Thyrotropin receptor (Homo sapiens), sequence (P16473 whole entry, looked up): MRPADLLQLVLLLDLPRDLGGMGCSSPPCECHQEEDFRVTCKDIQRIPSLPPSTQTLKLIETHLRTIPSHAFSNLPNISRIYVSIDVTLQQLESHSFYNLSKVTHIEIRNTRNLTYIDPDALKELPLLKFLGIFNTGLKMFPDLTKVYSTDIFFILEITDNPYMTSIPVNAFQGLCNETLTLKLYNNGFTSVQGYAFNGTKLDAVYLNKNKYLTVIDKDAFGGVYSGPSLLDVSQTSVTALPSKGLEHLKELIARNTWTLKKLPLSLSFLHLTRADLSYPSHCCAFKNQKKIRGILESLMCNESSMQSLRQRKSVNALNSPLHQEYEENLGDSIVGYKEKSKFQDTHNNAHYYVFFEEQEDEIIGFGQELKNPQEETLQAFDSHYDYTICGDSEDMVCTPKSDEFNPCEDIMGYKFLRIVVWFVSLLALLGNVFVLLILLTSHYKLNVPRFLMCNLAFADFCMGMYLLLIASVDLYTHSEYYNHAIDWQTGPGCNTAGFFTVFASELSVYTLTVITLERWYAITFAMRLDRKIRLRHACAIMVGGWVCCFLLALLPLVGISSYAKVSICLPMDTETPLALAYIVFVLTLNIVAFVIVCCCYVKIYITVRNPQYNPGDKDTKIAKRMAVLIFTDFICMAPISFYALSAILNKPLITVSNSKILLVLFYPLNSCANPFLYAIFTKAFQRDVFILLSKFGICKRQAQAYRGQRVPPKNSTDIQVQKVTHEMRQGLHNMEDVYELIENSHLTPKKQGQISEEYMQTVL

The assay addresses Thyrotropin receptor (Homo sapiens) (UniProt P16473). The assay can be described thus: Secondary Concentration-Response Assay for Agonists of the Thyroid Stimulating Hormone Receptor: HTRF Activity Detection. The following applies: HEK293-TSHR cells, cAMP HTRF ratio, 30 min; series mostly up to 91.7 µM. The method, boiled down:
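cAMP accumulation was detected by antibody-based HTRF, excitation 330 nm, emissions 615 and 660 nm. Compounds acted for 30 min at room temperature on stably TSHR-transfected HEK 293 cells, with phosphodiesterase inhibitor RO 20-1724 (100 uM) in the medium.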
In the case of `COc1ccc(C(=O)O)cc1COc1ccc(NC(C)=O)cc1`, the Potency entry is “inactive”. Same read-out and setting: the same measure for `CN1C(=O)c2ccccc2N(C)C1c1ccc2c(c1)OCO2` (stereo not given): “inactive”. With `O=C(CN(Cc1ccccc1Cl)C(=O)Cn1nnc(-c2cccs2)n1)NCC1CCCO1` (stereo not given), the activation is 0.671% [at 0.00035 µM] (inactive).

Take `CC1(C)CC(=O)C2=C(C1)OC(N)=C(C#N)C2CCc1ccccc1` (stereo not given): the activation is -0.482% [at 0.00035 µM] (inactive). Consider `COc1ccc(CN(Cc2ccccc2)C(=O)c2ccco2)cc1COc1ccc(NC(C)=O)cc1`, for which the Potency is 15.8 µM (active). For the molecule `COc1cc(OC)c(C(=O)N(Cc2ccco2)Cc2cccs2)cc1OC`, the Potency entry was “inactive”. For the molecule `CC(NC(=O)COC(=O)c1ccco1)C12CC3CC(CC(C3)C1)C2` (stereo not given), the Potency entry is “inactive”.

With `Cc1ccc(C2Nc3ccccc3C(=O)N2Cc2ccco2)cc1` (stereo not given), the Potency result was “inactive”. On the same count and under the same terms, then `O=C(COC(=O)C12CC3CC(CC(Cl)(C3)C1)C2)NCc1ccco1`, with 14.1 µM (active). The same measure, in the same setting: then `CCCN1C(=O)c2ccccc2NC1c1ccc(OC)c(COc2cccc(OC)c2)c1` (stereo not given), with “inactive”. Same read-out and setting: the same measure for `CCCN1C(=O)c2ccccc2NC1c1ccc(OC)c(COc2cccc(C)c2C)c1` (stereo not given): “inactive”; for `CCOc1cc(C2Nc3ccccc3C(=O)N2Cc2ccco2)ccc1O` (stereo not given): “inactive”.

For `COc1ccc(C2Nc3ccccc3C(=O)N2CCO)cc1COc1ccc(NC(C)=O)cc1` (stereo not given), the Potency result is “inactive”. For the molecule `Cc1sc2ncn(/N=C/c3cn(-c4ccccc4)nc3-c3ccccc3)c(=O)c2c1C`, the Potency entry is “inactive”.

As for `COc1ccc(C2Nc3ccccc3C(=O)N2c2ccc(F)cc2)cc1COc1ccc(NC(C)=O)cc1` (stereo not given), the Potency entry was “inactive”. Still for that read-out and setting: then `COc1ccc(C2Nc3ccccc3C(=O)N2Cc2ccco2)cc1COc1ccccc1` (stereo not given), with “inactive”; and `CCCN1C(=O)c2ccccc2NC1c1ccc(OC)c(COc2ccc([N+](=O)[O-])cc2)c1` (stereo not given), with “inactive”. On the same count and under the same terms, the same measure for `COc1cc(C2Nc3ccccc3C(=O)N2c2ccccc2)c(Br)cc1OCC(=O)O` (stereo not given): “inactive”; for `COc1ccc(C(=O)N(Cc2ccccc2)Cc2ccco2)c(O)c1`: 15.8 µM (active); for `CCOC(=O)COc1c(OC)cc(Cl)cc1C1Nc2ccccc2C(=O)N1c1cccc(C)c1` (stereo not given): “inactive”.

In the case of `COc1ccc(C2Nc3ccccc3C(=O)N2Cc2ccccc2)cc1COc1ccc(Cl)cc1` (stereo not given), the Potency entry is “inactive”. On the same count and under the same terms, then `COc1ccc(C2Nc3cccc(O)c3C(=O)N2Cc2ccccc2)cc1COc1ccc(NC(C)=O)cc1` (stereo not given), with 7.94 µM (active). Same read-out and setting: the same measure for `CC(=O)Nc1cccc(OCc2cccc(C3Nc4ccccc4C(=O)N3Cc3ccco3)c2)c1` (stereo not given): “inactive”. Consider `Cc1ccccc1-n1nc(C)c2cc(C(=O)N3CCN(S(=O)(=O)c4ccc(F)cc4)CC3)sc21`, for which the activation was 0.202% [at 0.00035 µM] (inactive). Same read-out and setting: then `COc1cc(OC)cc(C(=O)N2c3ccc(F)cc3CCC2C)c1` (stereo not given), with -0.327% [at 0.00035 µM] (inactive). Turning to `COc1ccc(C2Nc3ccccc3C(=O)N2c2ccc(C)cc2)cc1Cn1nc(C)c([N+](=O)[O-])c1C` (stereo not given), the Potency result was “inactive”. On to `Cc1cc(C)nc(N(C#N)CC(=O)N2CCC(C(N)=O)CC2)n1`, for which the activation was 1.28% [at 0.00035 µM] (inactive). On the same count and under the same terms, the same measure for `COc1ccc(N(C)S(=O)(=O)c2cccc(C(=O)NC3=NCCS3)c2)cc1`: 1.29% [at 0.00035 µM] (inactive). For the molecule `COc1ccc(C2Nc3ccccc3C(=O)N2CCc2ccccc2)cc1COc1ccc(NC(C)=O)cc1` (stereo not given), the Potency was 7.94 µM (active).

Turning to `O=c1c2c(-c3ccccc3)csc2ncn1/N=C/c1cn(-c2ccccc2)nc1-c1cccs1`, the Potency result was “inactive”. Same read-out and setting: then `NC(=O)c1nsc(C(=O)N(CC(=O)NCc2ccc3c(c2)OCO3)C2CCCC2)c1N`, with “inactive”; and `COc1ccc(C(=O)N(Cc2ccco2)Cc2cccs2)c(O)c1`, with 50.1 µM (active). On to `CCOc1ccc(N(CC(=O)NCc2cccs2)S(=O)(=O)c2c(C)noc2C)cc1`, for which the activation is -0.0859% [at 0.00035 µM] (inactive). For `CS(=O)(=O)N1CCN(C(=O)c2cc(-c3cccs3)nc3ccccc23)CC1`, the activation was 0.0393% [at 0.00035 µM] (inactive). Consider `COc1cc(C2Nc3ccccc3C(=O)N2Cc2ccco2)ccc1O` (stereo not given), for which the Potency result was “inactive”.
